Source: the OligoGym collection

molecular target: SPATA2; test: pooled miR-30 sensor sort-seq; sequence = guide strand; details: shRNA
Further: reference of the scale not given here.

Row | Sequence | sensor-assay potency score (higher = more potent)
1 | TGAGTGGATTTCTAGCATCTGC | -1.11
2 | TCTTCCAGTAATGTCGACTTGA | 0.423
3 | TCATAGAACTGGATCAGCCGGA | 0.651
4 | TTGACAGTACAGTAAGAGGGGC | -0.34
5 | TTGTCCTTCACTTGTGAGTGGA | -0.193
6 | TCACTCTTTTTGTAGCAGGGGT | -0.679
7 | TTGATGTAGCCCTTGGAGCTGG | -0.512
8 | TCTGAGCAGCCACACATCCGGC | -1.47
9 | TTGTGAGTGGATTTCTAGCATC | -1.52
10 | TGGAACTGCACGTACTTCCGAA | -0.761
11 | TGAGACTTTTGAACACTGGGTG | 0.544

molecular target: SPATA5L1; test: as above; details: shRNA

Row | Sequence | sensor-assay potency score (higher = more potent)
12 | TATCTAATCTTCCAGGTCGTAA | -0.994
13 | TTCTTGAACATCACATCCTGTC | -0.27
14 | TTGAACATCACATCCTGTCTTG | 0.227
15 | TTCTGAATCTCCAACAAACGGT | -0.635
16 | AAAAACTTCTTGAAACTCCTGT | 1.07
17 | TGATCTTATCTAATCTTCCAGG | -0.767
18 | TAGATGATCTTATCTAATCTTC | -0.209
19 | TAATCTTCCAGGTCGTAACAAA | -1.18
20 | TTGCTTGTCGAAATATCTGAGA | -0.878
21 | TTGTCTTAAGTCCAACACCATC | -1.76
22 | TTATCTAATCTTCCAGGTCGTA | -0.899
23 | TTAACTTCAGTTTTACATCTTC | 0.121

molecular target: SPATS2L; test: as above; details: shRNA

Row | Sequence | sensor-assay potency score (higher = more potent)
24 | TTGATCTTCTTCACGGAACTAT | -0.0493
25 | TATCTAGTTAGAGAAACGGTGC | -0.565
26 | TTGTCTTTAGCATCTTTGTTGC | -0.548
27 | TTGGTTAGAAGATCCATTCTGC | 0.635
28 | TTCTTCTTTAACTTTATCCATT | -1.35
29 | TTCGTTAGCAGAATCTGTGGAC | 0.593
30 | TTGTTGGGAACAACTGATCTAA | -0.513
31 | TATTGTTCTTCTTTTTTCCTGT | 0.296
32 | TATATTCTGATTGACACTCTTT | 0.138
33 | TTTAGAACTTGAATTGCACTGC | 0.683
34 | TTCATTATTGCTTTTGTTGGGA | 0.203
35 | TTGAATTGCACTGCCATCCACA | 0.0707

molecular target: SPESP1; test: as above; details: shRNA

Row | Sequence | sensor-assay potency score (higher = more potent)
36 | TTTTATTACTTGTTCGTCCTAC | 0.295
37 | TAGATTTTTTCTCACGACCTGG | -0.569
38 | TTGTTTTTAATTTATGTTCTGC | 0.0799
39 | TTAATTTATGTTCTGCTGCTGC | -0.241
40 | TCCATGTGTAACTAGCTCCTTA | -0.658
